High-throughput results (PubChem)
The sample as a whole holds a higher share of hits than the screen did.
VACV Venus inh = inhibitors of vaccinia virus (Venus reporter). actives 0.46% (n = 330,000). AID 720580. Vaccinia virus Venus reporter expression, fluorescence. Potency, µM (doses to about 36.5 µM), for the others: at the top dose activity change, negative = inhibition, most hits filed as inhibitors; calls by dose curve; tested in A549 cells; note: potency is the fitted concentration of half-maximal effect; % is set by controls: 0 for no effect and ±100 for the full control effect; nearly all actives have a fitted effect of over 30% in size
Vaccinia mCherry = vaccinia inhibition (mCherry reporter). Vaccinia virus mCherry reporter infection, fluorescence. Potency, µM (series often up to 36.5 µM), for the others: at the top dose activity change, negative = inhibition, most hits filed as inhibitors. actives 0.63% (n = 310,000). AID 720579; calls by dose curve; tested in A549 cells; note: potency is the fitted concentration of half-maximal effect; % is set by controls: 0 for no effect and ±100 for the full control effect; nearly all actives have a fitted effect of over 35% in size
Shiga toxin inh = Shiga toxin inhibition; actives 9.2% (n = 290,000); inhibition, % at 38.7 µM; Vero cells, Shiga toxin protein synthesis inhibition reporter; in the data active = inhibition mostly above about 28%, no sharp cut-off; inactive = mostly below about 43%; note: 0% is about no effect
Cycloheximide cs = counter-screen hit for Shiga toxin inhibitors, cycloheximide; max response, %; actives 12% (n = 300,000); cell reporter, cycloheximide protein synthesis inhibition counterscreen; in the data active = max response mostly above about 13%, no sharp cut-off; inactive = mostly below about 14%; note: read at 38.3 µM for the half of the compounds with a filed dose; 0% is about no effect
LASV entry inh = inhibitors of Lassa virus binding or cell entry; Lassa virus pseudotype entry inhibition, cell reporter; Potency, µM (titrated, usually from 37.9 µM), for the others: at the highest dose activity change, negative = inhibition, actives largely listed as inhibitors; actives 1.2% (n = 300,000); calls by dose curve; tested in HEK293 cells; note: potency is the fitted concentration of half-maximal effect; % is set by controls: 0 for no effect and ±100 for the full control effect; nearly all actives have a fitted effect of over 50% in size
MARV entry inh = Marburg virus entry inhibition. Marburg virus pseudotyped entry inhibition, cell reporter. Potency, µM (series often up to 37.8 µM), inactives show top-dose activity change, negative = inhibition, usual class: inhibitors. actives 1.8% (n = 300,000); calls by dose curve; tested in HEK293 cells; note: potency is the fitted concentration of half-maximal effect; % is set by controls: 0 for no effect and ±100 for the full control effect
An asterisk follows results filed as active; i = inactive; ? = inconclusive; . = not tested or not shown; [ ] = remark or other dose.

SMILES | VACV Venus inh | Vaccinia mCherry | Shiga toxin inh | Cycloheximide cs | LASV entry inh | MARV entry inh
COc1ccccc1C(=O)NC(C)C(c1cccs1)N1CCOCC1 (stereo not drawn) | -10% | -12% | -2 | -1 | -1% | ?
O=c1cc(-c2cccc(F)c2)[nH]c2cc(Cl)ccc12 | . | . | i | -4 | . | .
Cn1c(=O)n(/N=C/c2ccccc2)c2ccccc21 | -2% | -1% | 45* | 13 | 28% | 7%
COc1cc(C(=O)N2CCc3ccccc32)cc(OC)c1OC | -13% | -2% | 1 | 1 | -7% | ?
CC(=O)c1c(C)[nH]c(C(=O)NCCc2c[nH]c3ccccc23)c1C | -1% | -12% | 41* | 39* | -1%[46.1 µM] | -5%[46.1 µM]
Cc1cc(C(=O)COC(=O)C2=COCCO2)c(C)n1-c1ccc2c(c1)OCO2 | . | . | 138* | 66* | -1% | 1%
Cc1cccc(NC(=S)NCc2ccccn2)c1 | -9% | . | 42 | 28 | 16% | 6%
S=C(N/N=C/c1cccc2ccccc12)Nc1cccc(Cl)c1 | 4% | -2% | 15 | 17 | ? | ?
COc1ccc(/C(O)=C2/C(=O)C(=O)N(CCN3CCOCC3)C2c2ccccn2)cc1OC (stereo not drawn) | -28% | -7% | 64* | 25* | 11% | ?
O=C(CSc1nccn1-c1ccccc1)Nc1nc2ccccc2s1 | -10% | -13% | . | . | 11%[46.1 µM] | .
COc1cc(SC)ccc1C(=O)NCC1CCCCC1 | -11% | 38% | 75* | 28* | -19% | 1%[46.1 µM]
Cc1cc(C)c2c(-n3cccc3)c(C(=O)NCCCN3CCCCC3C)sc2n1 (stereo not drawn) | -8% | -12% | . | . | 0%[46.1 µM] | 0%[46.1 µM]
COc1cc(SC)ccc1C(=O)Nc1ccccc1 | . | . | 94* | 37* | -24% | ?
O=C1C2=C(NC(=S)NC2c2ccc(Cl)cc2)NC(c2ccc(Cl)cc2)N1c1ccc(Cl)cc1 (stereo not drawn) | . | . | 10 | -2 | -1% | 16µM*
Cc1cnc(C=NNC(N)=S)c2cccc(N)c12 | -29% | ? | . | . | 8.9µM* | 7.1µM*
Cn1ccs/c1=N\C(=O)Nc1ccccc1 | -8% | i | 75* | 66* | . | .
COc1cc(NC(=O)c2ccc(-n3cnc4cccnc43)cc2)cc(OC)c1 | 5% | -14% | . | . | 13%[46.1 µM] | .
COc1cccc(Oc2coc3cc(OC(=O)N4CCOCC4)ccc3c2=O)c1 | -11% | -2% | 27 | 11 | -12% | -16%[46.1 µM]
CCOC(=O)c1ccc(NC(=O)C2C3CCCCC32)cc1 (stereo not drawn) | -24% | -27% | 103* | 43* | ? | ?
CC(=O)c1[nH]c(C)c(C(=O)NCCc2ccc(C)cc2)c1C | -3% | -9% | . | . | -12%[46.1 µM] | .
O=C(CCSc1ccc(Cl)cc1)N1CCOCC1 | -5% | -10% | 53* | 29* | 0% | ?
Cc1ccc(Cn2c(=O)n(Cc3ccco3)c(=O)c3oc4ccccc4c32)cc1 | -7% | i | . | . | 6%[46.1 µM] | .
COc1ccc(-c2nc(-c3cccc(C)c3)no2)cc1OC | . | . | 60* | 25* | 17% | ?
CC(C)=CCC/C(C)=C/CO/N=C1\C[C@@H](O)[C@@H](O)[C@@H]2[C@@H]3C(=O)N(Cc4ccc5c(c4)OCO5)C(=O)[C@@H]3CC[C@H]12 | . | . | . | . | . | -44%[14.2 µM]
CC(=O)c1ccc(NC(=S)N2CCC(Cc3ccccc3)CC2)cc1 | -15% | i | 49 | 17* | -11% | 27%
SMILES | VACV Venus inh | Vaccinia mCherry | Shiga toxin inh | Cycloheximide cs | LASV entry inh | MARV entry inh
CN(Cc1ccccc1)C(=O)c1ccc(NC(=O)Cc2ccc(NC(=O)C3CCCN(C(=O)C4CCC4)C3)cc2)cc1 (stereo not drawn) | -22% | -16% | . | . | . | .
CCCS(=O)(=O)NC(=O)C1(C)CCCN(C(=O)c2ccccc2)C1 (stereo not drawn) | 3% | 7% | . | . | . | .
CCN(CC)CCN(Cc1cc2ccc(C)c(C)c2[nH]c1=O)C(=S)NCc1ccco1 | 4% | -13% | 7 | -2 | 5.6µM* | ?
Cc1cccc(OCC(=O)Nc2ccc3c(c2)OCCO3)c1 | -7% | -23% | 111* | 62* | ? | 2%[46.1 µM]
COc1ccc(-c2csc(NC(=O)c3cc(=O)c4ccccc4o3)n2)cc1OC | -8% | -1% | 0 | 15 | . | .
Cc1ccc(OCCn2c(CCNC(=O)C3CCCCC3)nc3ccccc32)cc1 | . | . | 13 | 4 | -7%[46.1 µM] | 0%[46.1 µM]
CN(Cc1cccs1)C(=O)/C=C/c1ccccc1[N+](=O)[O-] | 0% | -5% | 69* | 31 | 13% | 9%[46.1 µM]
CC(C)(C)c1ccc(C(=O)C[n+]2cccc(Br)c2)cc1 | -16% | -15% | . | . | . | .
CC12CCC(C(=O)N(CSC(=S)N/N=C\c3ccccc3O)C1=O)C2(C)C (stereo not drawn) | -18% | . | 56 | 26* | ? | -30%[46.1 µM]
O=C(COC(=O)c1cc(-c2ccc(F)cc2)nc2ccccc12)NCC1CCCO1 (stereo not drawn) | . | . | -6 | 4 | . | .
O=C(CN1CCN(Cc2ccccc2Cl)C1=O)NCc1ccco1 | -5% | -12% | -16 | -2 | 5% | ?
Cc1ccc(-c2nc3ccccc3nc2NN)cc1 | . | . | 53* | 41* | . | .
COc1cc(C2c3c(-c4cc(C)cc(C)c4O)n[nH]c3C(=O)N2CCCO)cc(OC)c1OC (stereo not drawn) | . | . | -1 | -3 | 8.2µM* | 3%
COc1cc(C(=O)NCCC(=O)NC2CCC(C)CC2)cc(OC)c1OC (stereo not drawn) | 29%[7.34 µM] | 19%[7.34 µM] | -9 | -5 | . | .
CC(=O)N1CCc2cc(S(=O)(=O)NC(CC(C)C)C(=O)Nc3cc(C)cc(C)c3)ccc21 (stereo not drawn) | 2% | -5% | . | . | -13%[46.1 µM] | ?
CCn1c(=O)c(C(=O)Nc2ccccc2F)c(O)c2ccccc21 | . | . | 43 | 9.1* | . | .
CN(CCCN1CCOCC1)C(=O)c1cc(COc2cccc(C(F)(F)F)c2)on1 | . | . | 8 | -2 | . | .
COc1ccc(NC(=O)Nc2cccc3ccccc23)cc1S(N)(=O)=O | 1% | -5% | -9 | -3 | 4µM* | 10%[46.1 µM]
Cc1ccc(N(C(=O)c2csnn2)C(C(=O)NC(C)(C)C)c2ccncc2)cc1 (stereo not drawn) | -13% | -14% | -15 | 9 | 10% | 3%
Cc1[nH]c2ccccc2c1C(=O)C(=O)NCC1CCCO1 (stereo not drawn) | -10% | 9% | -13 | 7 | 2% | ?
CC(C)CCNC(=O)C1CCC(Cn2c(=O)c3sccc3n(CC(=O)NC(C)C)c2=O)CC1 (stereo not drawn) | -15% | -26% | . | . | 18%[46.1 µM] | .
Cc1cc(S(=O)(=O)Nc2cccc(C(=O)O)c2)c(C)c(S(=O)(=O)c2ccccc2)c1 | -10% | -10% | . | . | -10%[46.1 µM] | .
Cc1ccc(NC(=O)c2cc3c(=O)n(Cc4ccco4)ccc3nc2C)cc1C | -8% | -3% | . | . | -15%[46.1 µM] | .
CC(=NNS(=O)(=O)c1ccc([N+](=O)[O-])cc1)c1ccc(C)cc1 | 3% | -7% | . | . | 2%[46.1 µM] | -21%[46.1 µM]
O=C(c1ccc(COc2ccccc2Br)cc1)N1CCCCC1 | -19% | . | 50* | 34* | -5% | 18%
Cc1cccc(NC(=O)Cn2c(=O)ccc3cc(S(=O)(=O)N4CCCC4)ccc32)c1C | -1% | 3% | . | . | 4%[46.1 µM] | .
COc1ccccc1Oc1ccc2c(c1)C(=O)N(CC1CCCO1)C2=O (stereo not drawn) | -15% | -11% | 46* | 37* | ? | 14%
N#C/C(=C\c1ccc(-c2cc(Cl)ccc2Cl)o1)C(=O)Nc1cccc2ncccc12 | . | . | . | . | 3.7µM* | ?
COc1ccc(CSc2nnc(C)s2)cc1F | -8% | i | 73* | 16* | -6%[46.1 µM] | 13%[46.1 µM]
